# “And” between values parts separate entries of the source, which are not always exact repeats. Equal entries are not always repeated. Records with an inconclusive call do not appear. The source made the active and inactive calls. Unless noted, the call rests on the fitted dose curve; in most records, active means well fitted curve in the direction sought with a large enough effect; inconclusive means small, poorly fitted or top-dose-only effect, or another doubt; inactive means no such curve, though single readings can be large; an effect the other way counts as inactive or inconclusive.
# Assays:
# [1] = biological target: Alpha-galactosidase A (Homo sapiens) (UniProt P06280); assay: Counterscreen for Glucocerebrosidase Inhibitors: qHTS Assay for Human alpha-Galactosidase at pH 4.5 (AID 992); further: 0% is about no effect
# Alpha-galactosidase A (Homo sapiens), sequence (P06280 whole entry, looked up): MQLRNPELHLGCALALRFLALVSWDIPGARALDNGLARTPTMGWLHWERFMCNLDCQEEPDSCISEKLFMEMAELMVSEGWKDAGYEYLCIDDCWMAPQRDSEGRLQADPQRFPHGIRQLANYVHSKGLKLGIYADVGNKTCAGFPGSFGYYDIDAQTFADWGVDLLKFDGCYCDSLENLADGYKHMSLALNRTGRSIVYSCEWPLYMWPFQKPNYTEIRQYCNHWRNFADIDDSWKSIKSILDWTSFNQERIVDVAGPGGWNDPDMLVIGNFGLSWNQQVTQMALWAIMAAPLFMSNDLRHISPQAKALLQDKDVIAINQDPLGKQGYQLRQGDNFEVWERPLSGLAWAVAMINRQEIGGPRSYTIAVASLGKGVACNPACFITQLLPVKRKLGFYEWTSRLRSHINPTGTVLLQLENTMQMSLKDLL
# Method in brief: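 Citrate buffer pH 4.5, Tween-20 0.005%. Enzyme 2 nM, substrate 80 uM, 20 min RT. Stop pH 10. Fluorescence Ex 365/Em 440. AC50 by Hill fit.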
# [2] = biological target: alpha-glucosidase (Oryza sativa, rice) (UniProt Q653V4); assay: Counterscreen for Glucocerebrosidase Inhibitors: qHTS Assay for Rice alpha-Glucosidase at pH 5.0 (AID 997);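 further: 0% = full activity with enzyme and -100% = basal without enzyme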
# Method in brief: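 Endpoint fluorogenic assay at pH 5.0: compounds (0.7 nM to 77 uM) titrated against 4 nM rice enzyme and 400 uM 4-MU-alpha-glucoside for 20 min at room temperature; NaOH/glycine stop, read ex 365/em 440 nm, Hill-fitted AC50.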
# [3] = qHTS Assay for Lipid Storage Modulators (AID 1519; calls by dose curve; on activity change, negative = inhibition: on the % scale 0 is the no-effect control and ±100 the full control effect); settings: Drosophila S3 cells, BODIPY lipid droplet/cell ratio, laser cytometry, cells loaded with oleic acid
# Method in brief: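 Cells seeded at 5,000 per well were treated with compounds over a concentration series and loaded with oleic acid (400 uM, as added). Lipid droplet fluorescence (488 nm excitation, 500-530 nm channel) was read by laser-scanning cytometry and normalized to 20 uM Triacsin C.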
# [4] = biological target: DNA repair nuclease/redox regulator APEX1 (Homo sapiens) (UniProt P27695); assay: qHTS Validation Assay for Inhibitors of the Human Apurinic/apyrimidinic Endonuclease 1 (APE1) (AID 1705;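 further: TAMRA fluorescence gain over two minutes as APE1 cuts a quenched THF abasic duplex; on the % scale 0 is the no-effect control and ±100 the full control effect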)
# DNA repair nuclease/redox regulator APEX1 (Homo sapiens), sequence (P27695 whole entry, looked up): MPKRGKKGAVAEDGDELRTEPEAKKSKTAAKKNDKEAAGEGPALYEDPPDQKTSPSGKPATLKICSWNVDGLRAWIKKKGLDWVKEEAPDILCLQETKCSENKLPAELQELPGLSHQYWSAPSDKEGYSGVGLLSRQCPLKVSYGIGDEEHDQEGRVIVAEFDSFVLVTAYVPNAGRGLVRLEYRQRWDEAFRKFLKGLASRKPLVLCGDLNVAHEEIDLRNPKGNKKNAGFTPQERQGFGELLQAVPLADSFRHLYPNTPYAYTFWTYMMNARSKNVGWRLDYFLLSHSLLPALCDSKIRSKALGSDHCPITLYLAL
# Method in brief: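 Substrate: 50 nM final fluorophore/quencher THF-abasic duplex. Enzyme preincubated with compounds 15 min, RT. Progress derived from fluorescence difference, third minus first kinetic read.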
# [5] = Counterscreen for APE1 Inhibitors: Fluorescent Dye Displacement Validation Assay (AID 1707);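 further: plate controls were ThO with dsDNA and no compound for no effect and ThO without dsDNA for full effect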
# Method in brief: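 Signal: ThO fluorescence (ex 480 nm/em 540 nm) on binding 50 nM dsDNA; displacement by test compound reduces it. Conditions: 250 nM dye, 50 mM Tris-HCl pH7.5, 2 mM MgCl2, 50mM NaCl, 0.01% Tween-20.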
# [6] = biological target: Endonuclease 4 (Escherichia coli (strain K12)) (UniProt P0A6C1); assay: Counterscreen for APE1 Inhibitors: qHTS Validation Assay for Inhibitors of Endonuclease IV (AID 1708); further: on the % scale 0 is the no-effect control and ±100 the full control effect
# Method in brief: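 Enzyme (2 nM) + compound, 15 min RT; add 50 nM TAMRA/BHQ-2 THF-site dsDNA; kinetic read ex525/em598, 3 reads/60 s; activity = read 3 − read 1. Buffer Tris pH 7.5, 50 mM NaCl, 2 mM MgCl2, DTT, Tween-20.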
# [7] = Cell Viability - LYMP2-026 (AID 989);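 further: cells exposed to compound for 24 h at 37 °C; on the % scale 0 is the no-effect control and ±100 the full control effect; nearly all actives have a fitted effect of over 50% in size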
# Method in brief: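 Cells are seeded at 2500 per well and held 5 hr at 37 C. Compounds are added in concentration series for 24 hr, then CellTiter-Glo reagent is applied and luminescence read.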
# [8] = Cell Viability - LYMP1-002 - Assay at 24 hr (AID 993); further: on the % scale 0 is the no-effect control and ±100 the full control effect
# Method in brief: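 Acute toxicity is measured as concentration-dependent loss of cellular ATP in a human lymphoblastoid line (Coriell LYMP1-002) after 24 h treatment in complete medium. ATP is quantified by luciferase luminescence and AC50 derived by Hill modelling.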
# [9] = Cell Viability - LYMP1-002 - Assay at 40 hr (AID 994);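 further: 0% = DMSO only and full inhibition = 92 µM tetraoctylammonium bromide; nearly all actives have a fitted effect of over 60% in size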
# Method in brief: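 Cells are plated at 2500 per well and rested 5 hr at 37 C. Compounds are added and incubated 40 hr at 37 C. CellTiter-Glo reagent is added for 30 min at room temperature before luminescence is read.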
# [10] = Validation of Assay for Modulators of Lamin A Splicing (AID 1459; active means well fitted curve in the direction sought with a large enough effect in the signal ratio; the % refers to the signal ratio;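 further: cells exposed to compound for two days before reading; 0% is about no effect; ratio rise marks activators and ratio drop marks inhibitors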)
# Method in brief: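 Dual-reporter HeLa S3 line (lamin A-EGFP minigene, DsRed2) treated with compounds 48 hrs, 0.5% DMSO final. Endpoint: EGFP/DsRed2 total intensity ratio from laser-scanning microplate cytometry.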
# [11] = measured here: cell count channel max response
# [12] = measured here: lipid channel max response
compound,measurement,setting,value
NC(N)=Nc1nc(CSCC/C(N)=N/S(N)(=O)=O)cs1,outcome,[1],inactive
same,outcome,[2],inactive
same,"activity change, negative = inhibition",[3]; at 25.7 µM (top of the series),-0.328% (inactive)
same,"activity change, negative = inhibition",[3]; at 57.5 µM (top of the series),0.654% (inactive)
same,max response,[3]; [11],10.2% and -8.15%
same,max response,[3]; [12],9.12% and -7.51%
same,outcome,[4],inactive
same,outcome,[5],inactive
same,outcome,[6],inactive
COc1ccc(-c2coc3cc(O)cc(O)c3c2=O)cc1,"activity change, negative = inhibition",[3]; at 57.5 µM (top of the series),4.62% (inactive) and -2.47% (inactive)
same,max response,[3]; [11],-4.41% and 15.8%
same,max response,[3]; [12],0.883% and 14.1%
Cc1cccc(C)c1OCC(C)N (stereo not given),"activity change, negative = inhibition",[3]; at 57.5 µM (top of the series),1.76% (inactive) and 1.1% (inactive)
same,max response,[3]; [11],8.91% and -0.493%
same,max response,[3]; [12],19.3% and 0.0191%
same,outcome,[4],inactive
same,outcome,[5],inactive
same,outcome,[6],inactive
O=c1c(-c2ccc(O)cc2)coc2cc(O)ccc12,Potency,[7],inactive
same,outcome,[1],inactive
same,Potency,[8],inactive
same,Potency,[9],inactive
same,outcome,[2],inactive
same,outcome,[10],inactive
same,"activity change, negative = inhibition",[3]; at 57.5 µM (top of the series),2.37% (inactive) and 2.36% (inactive) and 1.08% (inactive)
same,max response,[3]; [11],20.5% and -6.62% and -6.98%
same,max response,[3]; [12],24.2% and -1.3% and -6.64%
same,outcome,[4],inactive
same,outcome,[5],inactive
same,outcome,[6],inactive
CC(C)[C@H](CO)Nc1nc(Nc2ccc(C(=O)O)c(Cl)c2)c2ncn(C(C)C)c2n1,"activity change, negative = inhibition",[3]; at 57.5 µM (top of the series),6.65% (inactive)
same,max response,[3]; [11],12.5%
same,max response,[3]; [12],19.1%
Clc1ccc(Cn2c(CN3CCCC3)nc3ccccc32)cc1,outcome,[1],inactive
same,outcome,[2],inactive
same,outcome,[10],inactive
same,"activity change, negative = inhibition",[3]; at 25.7 µM (top of the series),-4.13% (inactive)
same,max response,[3]; [11],-8.03%
same,max response,[3]; [12],-12.8%
same,outcome,[4],inactive
same,outcome,[5],inactive
same,outcome,[6],inactive
COc1ccc(-c2coc3cc(O)ccc3c2=O)cc1,"activity change, negative = inhibition",[3]; at 57.5 µM (top of the series),-1.11% (inactive)
same,max response,[3]; [11],3.06%
same,max response,[3]; [12],2.76%
O=c1cc(-c2ccccc2)oc2cc(O)cc(O)c12,"activity change, negative = inhibition",[3]; at 25.7 µM (top of the series),-11.6% (inactive)
same,"activity change, negative = inhibition",[3]; at 57.5 µM (top of the series),1.96% (inactive) and -20.6% (inactive)
same,max response,[3]; [11],-13.1% and 8.12% and 6.97%
same,max response,[3]; [12],-20.8% and 15.3% and -13.5%
c1ccc2c(Cc3c[nH]c4ccccc34)c[nH]c2c1,"activity change, negative = inhibition",[3]; at 57.5 µM (top of the series),12.9% (inactive)
same,max response,[3]; [11],7.31%
same,max response,[3]; [12],20.3%
CCCCCCCCCCCC1=C(O)C(=O)C=C(O)C1=O,"activity change, negative = inhibition",[3]; at 57.5 µM (top of the series),11.6% (inactive) and 5.79% (inactive)
same,max response,[3]; [11],14.8% and -11.9%
same,max response,[3]; [12],24.3% and -12.6%
COc1cc(O)c2c(c1)C(=O)c1cc(C)cc(O)c1C2=O,"activity change, negative = inhibition",[3]; at 57.5 µM (top of the series),2.34% (inactive)
same,max response,[3]; [11],7.65%
same,max response,[3]; [12],11.5%
COc1ccc(C2Sc3ccccc3N(CCN(C)C)C(=O)C2OC(C)=O)cc1 (stereo not given),"activity change, negative = inhibition",[3]; at 57.5 µM (top of the series),6.14% (inactive)
same,max response,[3]; [11],15.8%
same,max response,[3]; [12],23.3%
O=c1c(O)c(-c2ccc(O)cc2)oc2cc(O)cc(O)c12,Potency,[7],inactive
same,Potency,[8],inactive
same,Potency,[9],inactive
same,"activity change, negative = inhibition",[3]; at 25.7 µM (top of the series),-1.01% (inactive)
same,"activity change, negative = inhibition",[3]; at 57.5 µM (top of the series),9.57% (inactive)
same,max response,[3]; [11],-23.1% and 1.49%
same,max response,[3]; [12],-23.3% and 13.5%
CCN1CCC[C@H]1CNC(=O)c1cc(S(N)(=O)=O)ccc1OC,outcome,[1],inactive
same,outcome,[2],inactive
same,"activity change, negative = inhibition",[3]; at 25.7 µM (top of the series),-2.7% (inactive)
same,"activity change, negative = inhibition",[3]; at 57.5 µM (top of the series),-2.29% (inactive) and -0.529% (inactive)
same,max response,[3]; [11],-6.81% and 8.22% and 14.9%
same,max response,[3]; [12],-10.9% and 9.44% and 14.1%
same,outcome,[4],inactive
same,outcome,[5],inactive
same,outcome,[6],inactive
C[C@]12CCC3c4ccc(O)cc4CCC3C1CCC2=O (stereo not given in full),"activity change, negative = inhibition",[3]; at 57.5 µM (top of the series),3.27% (inactive)
same,max response,[3]; [11],-11.3%
same,max response,[3]; [12],-4.67%
Nc1ncnc2c1ncn2[C@@H]1O[C@@H](CO)[C@H](O)[C@H]1O,"activity change, negative = inhibition",[3]; at 25.7 µM (top of the series),-0.901% (inactive)
same,max response,[3]; [11],-3.51%
same,max response,[3]; [12],-9.07%
CC(=O)c1ccc(S(=O)(=O)NC(=O)NC2CCCCC2)cc1,Potency,[7],inactive
same,outcome,[1],inactive
same,Potency,[8],inactive
same,Potency,[9],inactive
same,outcome,[2],inactive
same,"activity change, negative = inhibition",[3]; at 25.7 µM (top of the series),-0.412% (inactive)
same,"activity change, negative = inhibition",[3]; at 57.5 µM (top of the series),2.09% (inactive)
same,max response,[3]; [11],-7.61% and -6.03%
same,max response,[3]; [12],-6.16% and -3.34%
same,outcome,[4],inactive
same,outcome,[5],inactive
same,outcome,[6],inactive
CCN(CC)CCOC(=O)c1ccc(N)cc1,outcome,[1],inactive
same,outcome,[2],inactive
same,"activity change, negative = inhibition",[3]; at 25.7 µM (top of the series),-0.292% (inactive)
same,"activity change, negative = inhibition",[3]; at 57.5 µM (top of the series),1.41% (inactive)
same,max response,[3]; [11],4.92% and -22.1%
same,max response,[3]; [12],5.47% and -19.5%
same,outcome,[4],inactive
same,outcome,[5],inactive
O=c1cc(-c2ccccc2)oc2cc(O)c(O)c(O)c12,"activity change, negative = inhibition",[3]; at 57.5 µM (top of the series),6.99% (inactive)
same,max response,[3]; [11],-15.3%
same,max response,[3]; [12],-4.95%
C[C@@H](O)[C@H]1C(=O)N2C(C(=O)O)=C(S[C@@H]3CN[C@H](C(=O)N(C)C)C3)[C@H](C)[C@H]12,"activity change, negative = inhibition",[3]; at 25.7 µM (top of the series),-1.28% (inactive)
same,max response,[3]; [11],-4.15%
same,max response,[3]; [12],-5.75%
COc1ccccc1N1CCN(CCCNc2cc(=O)n(C)c(=O)n2C)CC1,outcome,[1],inactive
same,outcome,[2],inactive
same,"activity change, negative = inhibition",[3]; at 25.7 µM (top of the series),0.233% (inactive)
same,"activity change, negative = inhibition",[3]; at 57.5 µM (top of the series),1.54% (inactive)
same,max response,[3]; [11],-9.35% and -6.19%
same,max response,[3]; [12],-9.3% and -4.74%
same,outcome,[4],inactive
same,outcome,[5],inactive
same,outcome,[6],inactive
CC(=O)CCCCn1c(=O)c2c(ncn2C)n(C)c1=O,outcome,[1],inactive
same,outcome,[2],inactive
same,"activity change, negative = inhibition",[3]; at 25.7 µM (top of the series),-2.17% (inactive)
same,"activity change, negative = inhibition",[3]; at 57.5 µM (top of the series),7.3% (inactive)
same,max response,[3]; [11],6.56% and 15.7%
same,max response,[3]; [12],4.54% and 26.5%
same,outcome,[4],inactive
same,outcome,[5],inactive
CCCNC(=O)NS(=O)(=O)c1ccc(Cl)cc1,Potency,[7],inactive
same,outcome,[1],inactive
same,Potency,[8],inactive
same,Potency,[9],inactive
same,outcome,[2],inactive
same,"activity change, negative = inhibition",[3]; at 25.7 µM (top of the series),-1.71% (inactive)
same,max response,[3]; [11],8.45%
same,max response,[3]; [12],7.5%
same,outcome,[4],inactive
same,outcome,[5],inactive
same,outcome,[6],inactive
O=C1NCC2(CCN(CCc3ccccc3)CC2)O1,outcome,[1],inactive
same,outcome,[2],inactive
same,outcome,[10],inactive
same,"activity change, negative = inhibition",[3]; at 25.7 µM (top of the series),-2.42% (inactive)
same,"activity change, negative = inhibition",[3]; at 57.5 µM (top of the series),11.9% (inactive) and -0.152% (inactive)
same,max response,[3]; [11],-3.3% and 25.9% and -24.6%
same,max response,[3]; [12],-4.45% and 48.5% and -24.1%
same,outcome,[4],inactive
same,outcome,[5],inactive
COc1ccc2c3c1OC1C[C@@H](O)C=C[C@@]31CCN(C)C2 (stereo not given in full),"activity change, negative = inhibition",[3]; at 25.7 µM (top of the series),-1.59% (inactive)
same,"activity change, negative = inhibition",[3]; at 57.5 µM (top of the series),-3.75% (inactive)
same,max response,[3]; [11],1.47% and -27.6%
same,max response,[3]; [12],-1.31% and -11.1%

# From PubChem BioAssay (NCATS)
